As a reminder, the inhibition is the relative decrease from the control value, in per cent.

Each structure is given as a SMILES string. “And” between values parts separate entries of the source, which are not always exact repeats. Identical values can stand only once.

Consider 16 compounds from ChEMBL document CHEMBL1961873, “Compounds: GSK PKIS; Assays: Nanosyn kinase panel” (2012).

The target of assay [1] is Tyrosine-protein kinase SYK (Homo sapiens) (UniProt P43405). Conditions: at 1 µM.
Assay [2] deals with T1, Tyrosine-protein kinase Tec (Homo sapiens) (UniProt P42680).
T1 sequence (whole entry): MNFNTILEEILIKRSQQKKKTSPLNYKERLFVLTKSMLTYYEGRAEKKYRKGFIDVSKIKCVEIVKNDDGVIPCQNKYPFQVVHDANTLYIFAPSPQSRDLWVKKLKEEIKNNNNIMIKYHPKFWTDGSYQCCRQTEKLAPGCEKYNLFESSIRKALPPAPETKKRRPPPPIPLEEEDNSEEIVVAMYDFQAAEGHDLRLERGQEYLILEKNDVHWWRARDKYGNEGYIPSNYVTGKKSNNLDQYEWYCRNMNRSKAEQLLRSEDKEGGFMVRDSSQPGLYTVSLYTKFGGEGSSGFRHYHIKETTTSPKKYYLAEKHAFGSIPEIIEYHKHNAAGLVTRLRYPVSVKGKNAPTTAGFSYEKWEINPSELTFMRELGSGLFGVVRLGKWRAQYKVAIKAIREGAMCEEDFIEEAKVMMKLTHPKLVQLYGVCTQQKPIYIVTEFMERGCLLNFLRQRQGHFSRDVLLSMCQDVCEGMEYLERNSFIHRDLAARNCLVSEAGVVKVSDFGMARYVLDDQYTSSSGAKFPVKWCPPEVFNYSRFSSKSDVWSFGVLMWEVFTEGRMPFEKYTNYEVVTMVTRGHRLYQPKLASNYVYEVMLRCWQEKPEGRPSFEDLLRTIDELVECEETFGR
Conditions: at 0.1 µM.

Assay [3] deals with T1, Tyrosine-protein kinase Tec (Homo sapiens). Conditions: at 1 µM.
Assay [4] addresses Angiopoietin-1 receptor (Homo sapiens) (UniProt Q02763). Conditions: at 0.1 µM.
The target is the same in assay [5]. Conditions: at 1 µM.
Assay [6] concerns the target T2, Non-receptor tyrosine-protein kinase TNK1 (Homo sapiens) (UniProt Q13470).
T2 sequence (whole entry): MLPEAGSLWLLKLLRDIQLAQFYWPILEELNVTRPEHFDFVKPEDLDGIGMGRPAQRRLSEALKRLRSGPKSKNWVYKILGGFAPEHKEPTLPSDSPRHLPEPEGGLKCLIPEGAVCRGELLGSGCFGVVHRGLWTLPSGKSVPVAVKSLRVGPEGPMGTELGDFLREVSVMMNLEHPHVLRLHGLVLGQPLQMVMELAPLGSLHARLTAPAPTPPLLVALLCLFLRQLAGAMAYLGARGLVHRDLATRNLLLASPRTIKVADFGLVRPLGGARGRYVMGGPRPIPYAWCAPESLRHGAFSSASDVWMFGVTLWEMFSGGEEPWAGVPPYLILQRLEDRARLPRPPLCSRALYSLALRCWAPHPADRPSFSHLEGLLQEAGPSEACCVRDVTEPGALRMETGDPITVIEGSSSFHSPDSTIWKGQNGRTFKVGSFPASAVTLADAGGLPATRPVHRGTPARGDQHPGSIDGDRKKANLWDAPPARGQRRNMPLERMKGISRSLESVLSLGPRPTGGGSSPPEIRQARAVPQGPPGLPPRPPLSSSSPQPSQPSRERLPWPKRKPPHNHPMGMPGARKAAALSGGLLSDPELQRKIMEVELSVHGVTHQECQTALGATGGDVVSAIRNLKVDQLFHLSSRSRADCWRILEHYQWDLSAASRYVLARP
Conditions: at 0.1 µM.

Assay [7] addresses T2, Non-receptor tyrosine-protein kinase TNK1 (Homo sapiens). Conditions: at 1 µM.
In assay [8] the target is Activated CDC42 kinase 1 (Homo sapiens) (UniProt Q07912). Conditions: at 0.1 µM.
Chain of Activated CDC42 kinase 1 (Homo sapiens) (Q07912 whole entry, looked up): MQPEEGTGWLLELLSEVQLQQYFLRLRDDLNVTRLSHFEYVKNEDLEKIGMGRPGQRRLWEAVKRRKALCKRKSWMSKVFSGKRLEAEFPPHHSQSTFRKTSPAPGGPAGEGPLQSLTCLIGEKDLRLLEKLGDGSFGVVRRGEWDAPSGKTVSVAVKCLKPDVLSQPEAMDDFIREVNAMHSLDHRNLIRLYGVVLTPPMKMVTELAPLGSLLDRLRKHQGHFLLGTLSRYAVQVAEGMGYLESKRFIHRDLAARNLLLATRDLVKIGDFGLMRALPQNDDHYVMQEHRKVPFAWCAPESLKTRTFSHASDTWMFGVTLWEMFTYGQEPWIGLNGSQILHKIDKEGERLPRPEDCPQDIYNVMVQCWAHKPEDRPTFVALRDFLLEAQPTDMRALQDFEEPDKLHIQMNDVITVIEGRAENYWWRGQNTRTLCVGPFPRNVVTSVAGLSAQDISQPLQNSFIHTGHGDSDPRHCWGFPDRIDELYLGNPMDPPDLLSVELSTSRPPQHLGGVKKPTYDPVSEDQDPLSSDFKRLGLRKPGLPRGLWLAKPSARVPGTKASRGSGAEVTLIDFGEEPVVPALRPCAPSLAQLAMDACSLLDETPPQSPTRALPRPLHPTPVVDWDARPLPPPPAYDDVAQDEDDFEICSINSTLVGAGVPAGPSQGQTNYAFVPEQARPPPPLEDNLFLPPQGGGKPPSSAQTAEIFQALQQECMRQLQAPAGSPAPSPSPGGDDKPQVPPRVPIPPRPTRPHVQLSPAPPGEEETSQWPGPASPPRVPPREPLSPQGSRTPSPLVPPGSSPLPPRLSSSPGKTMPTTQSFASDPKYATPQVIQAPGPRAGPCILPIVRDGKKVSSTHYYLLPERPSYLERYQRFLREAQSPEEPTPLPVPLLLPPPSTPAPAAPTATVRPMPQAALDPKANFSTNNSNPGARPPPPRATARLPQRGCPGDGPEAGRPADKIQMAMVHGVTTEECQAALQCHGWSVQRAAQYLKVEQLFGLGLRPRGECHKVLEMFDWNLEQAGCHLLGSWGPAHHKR
The target is the same in assay [9]. Conditions: at 1 µM.
Assay [10] deals with High affinity nerve growth factor receptor (Homo sapiens) (UniProt P04629). Conditions: at 0.1 µM.
Chain of High affinity nerve growth factor receptor (Homo sapiens) (P04629 33-796 limits assumed): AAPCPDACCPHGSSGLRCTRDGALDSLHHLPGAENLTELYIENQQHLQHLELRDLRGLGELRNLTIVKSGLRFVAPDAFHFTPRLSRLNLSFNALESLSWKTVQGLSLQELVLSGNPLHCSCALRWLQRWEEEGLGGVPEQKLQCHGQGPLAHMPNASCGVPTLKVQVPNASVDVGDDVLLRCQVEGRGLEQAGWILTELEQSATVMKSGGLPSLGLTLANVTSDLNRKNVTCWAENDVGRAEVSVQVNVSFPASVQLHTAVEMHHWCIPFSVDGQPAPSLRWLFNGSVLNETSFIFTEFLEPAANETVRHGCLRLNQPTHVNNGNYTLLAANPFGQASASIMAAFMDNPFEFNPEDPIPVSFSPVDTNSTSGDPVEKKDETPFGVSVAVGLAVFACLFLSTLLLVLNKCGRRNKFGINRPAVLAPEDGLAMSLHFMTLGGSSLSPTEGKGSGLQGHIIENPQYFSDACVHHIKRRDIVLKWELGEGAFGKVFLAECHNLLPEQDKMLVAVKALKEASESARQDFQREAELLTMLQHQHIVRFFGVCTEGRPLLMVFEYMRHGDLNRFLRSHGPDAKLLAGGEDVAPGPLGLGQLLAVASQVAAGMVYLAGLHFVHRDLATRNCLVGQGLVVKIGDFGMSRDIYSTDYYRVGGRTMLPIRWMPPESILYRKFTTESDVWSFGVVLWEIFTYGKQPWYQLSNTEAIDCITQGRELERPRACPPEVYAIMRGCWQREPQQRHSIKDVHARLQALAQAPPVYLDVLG

Chain of Angiopoietin-1 receptor (Homo sapiens) (Q02763 whole entry): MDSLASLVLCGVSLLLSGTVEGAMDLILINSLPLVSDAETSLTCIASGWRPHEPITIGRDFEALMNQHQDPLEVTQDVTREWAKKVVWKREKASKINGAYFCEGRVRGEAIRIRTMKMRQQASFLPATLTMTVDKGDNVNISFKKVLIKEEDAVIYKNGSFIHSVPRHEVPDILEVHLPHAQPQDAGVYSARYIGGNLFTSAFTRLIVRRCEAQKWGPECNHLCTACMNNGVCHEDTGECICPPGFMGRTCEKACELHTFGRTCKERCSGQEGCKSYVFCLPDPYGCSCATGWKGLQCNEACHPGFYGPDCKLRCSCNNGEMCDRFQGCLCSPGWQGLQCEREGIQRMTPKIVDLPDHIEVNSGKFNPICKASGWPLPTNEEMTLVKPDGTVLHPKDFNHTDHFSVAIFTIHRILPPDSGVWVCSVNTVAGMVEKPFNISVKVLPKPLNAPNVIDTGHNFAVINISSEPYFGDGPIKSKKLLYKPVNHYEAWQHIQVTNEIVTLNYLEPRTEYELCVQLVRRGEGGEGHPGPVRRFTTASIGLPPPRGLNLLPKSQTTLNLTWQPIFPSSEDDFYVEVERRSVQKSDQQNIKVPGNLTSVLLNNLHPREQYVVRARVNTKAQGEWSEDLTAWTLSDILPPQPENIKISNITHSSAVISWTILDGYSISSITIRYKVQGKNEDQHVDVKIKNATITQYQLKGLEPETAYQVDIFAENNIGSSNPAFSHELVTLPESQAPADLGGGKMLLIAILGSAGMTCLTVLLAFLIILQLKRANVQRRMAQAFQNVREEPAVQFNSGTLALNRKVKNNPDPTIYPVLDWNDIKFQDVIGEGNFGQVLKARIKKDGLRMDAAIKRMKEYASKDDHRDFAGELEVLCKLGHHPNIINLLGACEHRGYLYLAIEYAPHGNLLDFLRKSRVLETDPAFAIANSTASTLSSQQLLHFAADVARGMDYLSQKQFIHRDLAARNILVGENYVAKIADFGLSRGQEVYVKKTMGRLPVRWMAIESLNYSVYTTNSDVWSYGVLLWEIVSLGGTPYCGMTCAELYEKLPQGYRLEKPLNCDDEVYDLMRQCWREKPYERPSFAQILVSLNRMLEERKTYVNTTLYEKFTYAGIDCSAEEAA

Consider `CN1CCC(C(=O)Nc2n[nH]c3nc(-c4ccc(O)cc4)c(Br)cc23)CC1`, for which the inhibition in assay [1] is -0.04% and 0.42%; in assay [2] it was -1.21% and 2.96%; in assay [3], 1.24% and 2.96%; in [4], 3.01% and 5.98%; in assay [5], 7.84% and 7.69%; in [6], 3.57% and 0.52%. Besides, the inhibition in assay [7] is 6.51% and 6.06%; in [8], 0.92% and 0.24%; in [9], 1.76% and 1.56%; in assay [10], 1.13% and 2.68%.
With `COc1c(C(N)=O)cc(-c2ccc(Cl)cc2)cc1-c1ccc(S(N)(=O)=O)cc1`, the inhibition in [1] was found to be 4.05%; in [2], 7.49%; in assay [3] it was 3.79%; in assay [4], 5.29%; in [5], 7.54%; in [6] it was 2.66%. Moreover, the inhibition in assay [7] came out at 3.9%; in [8] it was 1.22%; in [9], 3.03%; in [10], 4.76%.
Take `c1cnn2ncc(-c3ccnc(NCCCN4CCOCC4)n3)c2c1`: the inhibition in assay [1] amounted to 0.5%; in assay [2] it was 2.64%; in assay [3], 3.12%; in [4] it was 2.79%; in [5], 3.09%; in [6], 1.04%. Further, the inhibition is -1.51% in assay [7], 0.23% in [8], -0.49% in [9] and 2.69% in [10].
Consider `CS(=O)(=O)CCNCc1ccc(-c2ccc3ncnc(Nc4ccc(OCc5ccccc5)cc4)c3c2)o1`, for which the inhibition was -0.71% in assay [1]; 1.49% in assay [2]; 7.43% in assay [3]; 1.24% in assay [4]; 4.15% in assay [5]; 3.51% in assay [6]. Further, the inhibition in [7] worked out at 16.6%; in [8], 1.73%; in assay [9] it was 2.69%; in [10] it was 1.91%.
In the case of `Fc1ccc(Nc2nccc(-c3c(-c4ccc(C(F)(F)F)cc4)nn4ncccc34)n2)cc1F`, the inhibition is -0.68% in assay [1]; 4.32% in [2]; 6.72% in assay [3]; 1.72% in [4]; 1.95% in [5]; 3.85% in assay [6]. Also, the inhibition in assay [7] was -0.46%; in [8], 1.2%; in assay [9], 0.83%; in [10], 2.39%.
With `COc1ccccc1-c1cc(/C=C2\C(=O)Nc3ncc(Br)cc32)cc(Br)c1O`, the inhibition in assay [1] is -0.96%; in [2], 4.41%; in assay [3], 10.3%; in [4], 4.42%; in [5], 6.14%; in assay [6] it was 40.2%. The inhibition amounted to 80.4% in assay [7], 1.04% in assay [8], 0.66% in assay [9] and 9.43% in [10].
With `COC(=O)Nc1nc2cc(Oc3ccc(NC(=O)Nc4ccccc4)cc3)ccc2[nH]1`, the inhibition in [1] stood at 0.09%; in [2] it was 1.83%; in [3], 1.84%; in assay [4] it was 5.37%; in assay [5], 9.24%; in assay [6], 2.64%. Further, the inhibition in [7] is 4.12%; in [8] it was 0.69%; in assay [9], 1.18%; in assay [10], 2.62%.
As for `COc1cccc(Nc2nccc(-c3cnn4ncccc34)n2)c1`, the inhibition in [1] was 34.2%; in assay [2] it was 4.27%; in assay [3], 25.1%; in assay [4], 5.94%; in assay [5], 21.3%; in [6], 15.3%. Further, the inhibition in [7] stood at 65.9%; in assay [8] it was 1.79%; in [9], 21.7%; in assay [10] it was 4.75%.
Regarding `CNC(=O)c1cncc(/C=C/c2ccccc2C)c1`, the inhibition in assay [1] is -0.24%; in assay [2] it was 6.1%; in assay [3], 16.4%; in assay [4], 1.59%; in assay [5] it was -0.24%; in assay [6], 3.86%. The inhibition in assay [7] stood at 20.7%; in [8], 1.54%; in assay [9], 8.09%; in [10], 3.97%.
In the case of `CS(=O)(=O)CCNCc1ccoc1-c1ccc2ncnc(Nc3ccc(OCc4ccccc4)cc3)c2c1`, the inhibition is 0.23% in assay [1]; 0.03% in [2]; 3.04% in assay [3]; 1.86% in assay [4]; 4.86% in assay [5]; 1.08% in assay [6]. The inhibition in assay [7] stood at 5.74%; in assay [8], 0.06%; in [9] it was 0.6%; in assay [10], 1.31%.
`COc1cc(Nc2ncc(-c3ccccc3)o2)cc(OC)c1`: the inhibition in assay [1] was -7.57%; in assay [2] it was 2.12%; in [3] it was 7.94%; in assay [4] it was 3.94%; in [5] it was 7.85%; in assay [6] it was 2.49%. Besides, the inhibition in [7] was 31.1%; in assay [8], 1.44%; in [9], 3.07%; in assay [10], 3.5%.
Regarding `Cc1cc(O)cc(C)c1/C=C/c1cncc(C(=O)OC(C)(C)C)c1`, the inhibition was 0.64% in [1]; 5.96% in assay [2]; 30.2% in assay [3]; 2.09% in [4]; 3.67% in assay [5]; 2.08% in assay [6]. Also, the inhibition in [7] is 15.7%; in assay [8] it was 1.33%; in assay [9], 4.9%; in assay [10], 3.36%.
On to `NS(=O)(=O)c1cccc(N/C=C2\C(=O)Nc3ccccc32)c1`, for which the inhibition was -1.66% in [1]; 4.94% in assay [2]; 7.41% in [3]; 4.12% in [4]; 8.33% in assay [5]; 3.06% in assay [6]. Also, the inhibition in assay [7] was determined as 5.85%; in [8] it was 0.36%; in assay [9], 1.26%; in assay [10], 4.69%.
As to `COc1cc2c(cc1Nc1nc(Nc3cccc(F)c3C(N)=O)c3cc[nH]c3n1)N(C(=O)CN1CCN(C(C)C)CC1)CC2`, the inhibition in assay [1] was 3.08%; in assay [2], 5.26%; in [3], 1.94%; in [4], 4.46%; in assay [5], 2.66%; in assay [6] it was 3.48%. Further, the inhibition in assay [7] came to 22.4%; in assay [8], 1.09%; in [9], 5.91%; in [10], 1.48%.
As to `Cc1c2ccc(N(C)c3ccnc(Nc4cccc(S(N)(=O)=O)c4)n3)cc2nn1C`, the inhibition in [1] is -6.33%; in [2], 13.8%; in [3], 50.2%; in assay [4], 12.4%; in assay [5], 53%; in assay [6], 16.6%. For the same compound, the inhibition was found to be 60.1% in assay [7], 1.67% in assay [8], 4.21% in assay [9] and 4.18% in assay [10].
Regarding `Cc1ccc(-c2cc3c(NC(=O)C4CC4)ncnc3o2)cc1`, the inhibition was -1.6% in [1]; 5.2% in assay [2]; 13.1% in [3]; 3.09% in [4]; 4.4% in assay [5]; 3.37% in [6]. The inhibition in assay [7] is 6.56%; in [8], 1.58%; in [9], 4.37%; in assay [10], 4.74%.
